Assay [1] addresses Glutathione peroxidase 1 (Homo sapiens) (UniProt P07203). The assay is described as follows: Primary qHTS Assay for Inhibitors of Recombinant Selenoprotein Glutathione Peroxidase 1 (GPX1) (AID 1845191). Also: nearly all actives have a fitted effect of over 65% in size. As to activity, negative = inhibition: % is scaled to controls: 0 for no effect and ±100 for the full control effect. The following applies: recombinant GPX1, GR-coupled NADPH fluorescence, 15 min; series mostly up to 48.8 µM. The method in brief: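 GR-coupled readout: NADPH consumption tracked by fluorescence, ex 340/em 450 nm, at t=0 and after 15 min at RT. Final mix 10 nM GPX1, 1 mM GSH, 0.5 mM CHP, 0.5 mM NADPH, 100 nM GR, 0.01% BSA, following 30 min enzyme–compound preincubation.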

For assay [2], the target named is Phospholipid hydroperoxide glutathione peroxidase GPX4 (Homo sapiens) (UniProt P36969). The assay is described as follows: Primary qHTS Assay for Inhibitors of Recombinant Selenoprotein Glutathione Peroxidase 4 (GPX4) (AID 1845192). Also: nearly all actives have a fitted effect of over 65% in size. Also: potency is read from the fitted curve at half-maximal effect. To be noted: recombinant GPX4, GR-coupled NADPH fluorescence, 15 min; series mostly up to 50 µM. The method in brief: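 Steps: GPX4 plus compound, 30 min RT; add GR/GSH/NADPH master mix; start with cumene hydroperoxide; read 340/450 nm fluorescence at 0 and 15 min. Finals were 200 nM GPX4, 1 mM GSH, 0.5 mM CHP, 0.5 mM NADPH, 100 nM GR.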
(In general: Quantitative high-throughput screening tests each substance at several concentrations.)

Assay [3] addresses Luciferin 4-monooxygenase (Photinus pyralis) (UniProt P08659). The assay is described as follows: Primary firefly luciferase (FLuc) qHTS assay for identification of artifact compounds. (AID 1845220). Also: nearly all actives have a fitted effect of over 60% in size. The following applies: purified firefly luciferase, luminescence, 5 min; series mostly up to 54.1 µM. The method in brief:
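D-luciferin and ATP (10 uM each, final) in Tris acetate buffer pH 7.6 were incubated with compounds for 15 min at room temperature. The reaction was started with 10 nM Photinus pyralis luciferase and luminescence read after 5 min. Percent inhibition was fitted to a 4-parameter Hill equation.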

Assay [4] can be described thus: Primary fluorescence-based thiol-reactive (MSTI) qHTS assay for identification of artifact compounds. (AID 1845221). Also: nearly all actives have a fitted effect of over 65% in size. Also: potency is read from the fitted curve at half-maximal effect. To be noted: MSTI thiol-reactivity probe, 1 h; series mostly up to 53.8 µM. Summed up:
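One-hour, room-temperature, dark incubation of compound with 4 uM MSTI in PBS (pH 7.4, 2% DMSO) precedes a fluorescence read at 525 nm excitation, 598 nm emission; Hill-equation fitting yields concentration-response values.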

A number with no mark means an inactive call. Inconclusive results are not listed. Activity calls are given as the source filed them. Calls follow the shape of the dose curve; as a rule, active = well fitted curve in the direction sought with a large enough effect; inconclusive = small, poorly fitted or top-dose-only effect, or another doubt; inactive = no such curve, though single readings can be large; an effect the other way counts as inactive or inconclusive.

Chain of Glutathione peroxidase 1 (Homo sapiens) (P07203 whole entry, looked up): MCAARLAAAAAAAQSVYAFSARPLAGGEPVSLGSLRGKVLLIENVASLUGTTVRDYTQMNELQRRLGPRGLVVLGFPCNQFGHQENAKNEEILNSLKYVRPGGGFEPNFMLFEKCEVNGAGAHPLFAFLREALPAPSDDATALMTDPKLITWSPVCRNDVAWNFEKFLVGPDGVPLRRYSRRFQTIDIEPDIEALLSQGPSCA
Chain of Phospholipid hydroperoxide glutathione peroxidase GPX4 (Homo sapiens) (P36969 whole entry, looked up): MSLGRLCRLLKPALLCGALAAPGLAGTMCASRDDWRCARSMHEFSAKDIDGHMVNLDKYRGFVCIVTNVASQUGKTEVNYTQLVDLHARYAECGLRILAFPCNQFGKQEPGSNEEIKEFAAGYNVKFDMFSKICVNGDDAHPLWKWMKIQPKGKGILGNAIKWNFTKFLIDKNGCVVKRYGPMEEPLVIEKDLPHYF

As for `C=C1C(=O)O[C@@H]2[C@H]1CC(=O)[C@H](C)[C@@](O)(C(=O)/C=C/C)[C@H]2OC(=O)C(C)CC` (some centres not stated), the Potency entry in assay [1], in assay [2], in assay [3] and in assay [4] was “inactive” each time.
`CON=C1C[C@]2(C[C@@H]3C[C@@H](C/C=C(\C)C[C@@H](C)/C=C/C=C4\CO[C@@H]5[C@H](O)C(C)=C[C@@H](C(=O)O3)[C@]45O)O2)O[C@H](/C(C)=C/C(C)C)[C@H]1C`: the Potency entry in assay [1] and in assay [2] was “inactive” each time.
In the case of `CCOC(=O)[C@@]1(CCCCCCOc2ccc(Cl)cc2)CO1`, the Potency entry in assay [1] and in assay [2] was “inactive” each time.
On to `O=S(=O)(Nc1cc(Cl)c(Oc2cnc3ccccc3c2)c(Cl)c1)c1ccc(Cl)cc1Cl`, for which the Potency result in assay [1], in assay [2] and in assay [3] was “inactive” in each case.
In the case of `CC(=O)O[C@H]1CC[C@@]2(C)C(=CC[C@H]3[C@@H]4CC[C@H](C(C)=O)[C@@]4(C)CC[C@@H]32)C1`, the Potency entry in assay [1] and in assay [2] was “inactive” throughout.
Take `CCCCCCCCCCCCCCCC(=O)O[C@@H]1CC(C)=C(/C=C/C(C)=C/C=C/C(C)=C/C=C/C=C(C)/C=C/C=C(C)/C=C/C2=C(C)C[C@@H](OC(=O)CCCCCCCCCCCCCCC)CC2(C)C)C(C)(C)C1`: the Potency entry in assay [1] is “inactive”. The Potency in assay [2] is 1260 nM (active).
On the same counts, the results for `CN[C@@H]1CCc2[nH]c3ccc(C(N)=O)cc3c2C1` are “inactive” and “inactive”.
`CC(=O)OC1C(=O)C2C3OCC4=C3[C@@](C)(CC[C@@H]4O)CC[C@]2(C)[C@H]1C(C)C` (some centres not stated): the Potency result in assay [1], in assay [2] and in assay [3] was “inactive” throughout.
With `CCN(c1cc(-c2ccc(CN3CCOCC3)cc2)cc(C(=O)NCc2c(C)cc(C)[nH]c2=O)c1C)C1CCOCC1`, the Potency entry in assay [1], in assay [2], in assay [3] and in assay [4] was “inactive” each time.
Consider `NC(=O)c1cnc(N[C@@H]2CCCC[C@@H]2N)nc1Nc1cccc(-n2nccn2)c1`, for which the Potency entry in assay [1] and in assay [2] was “inactive” throughout.
Consider `CCCCCCCCCCCCCCCC(=O)OCCC1CCN(CCCN2c3ccccc3Sc3ccc(S(=O)(=O)N(C)C)cc32)CC1`, for which the Potency entry in assay [1] and in assay [2] was “inactive” each time.
On to `CC(=O)OC[C@]12[C@H](OC(C)=O)C(=O)[C@@H]3[C@@H](O)[C@@]14O[C@@]3(C)COC(=O)c1cccnc1[C@@H](C)[C@H](C)C(=O)O[C@@H]([C@H](O)[C@@H]2OC(C)=O)[C@]4(C)O`, for which the Potency result in assay [1], in assay [2] and in assay [3] was “inactive” in each case.
On to `O=C(O)c1cc2ccccc2c(Cc2c(O)c(C(=O)O)cc3ccccc23)c1O`, for which the Potency entry in assay [1] and in assay [2] was “inactive” in each case.
As for `COc1cc(N2CCC(N3CCN(C)CC3)CC2)ccc1Nc1ncc(Cl)c(Nc2ccccc2P(C)(C)=O)n1`, the Potency result in assay [1], in assay [2] and in assay [3] was “inactive” throughout.
Turning to `Cc1cn2c(n1)Cc1ccc(Cl)cc1C(c1ccc(N)cc1)=N2`, the Potency result in assay [1], in assay [2] and in assay [3] was “inactive” each time.
As to `Cc1cccc(C)c1N(CCCc1cccnc1)C(=O)C(C)N` (configuration not stated), the Potency result in assay [1] and in assay [2] was “inactive” throughout.
Consider `CC(=O)OC1C(OC(=O)c2ccccc2)C2C(C)(C)CCC(OC(C)=O)C2(C)C23CCC(C)(C2)C(=O)CC13` (configuration not stated), for which the Potency result in assay [1], in assay [2], in assay [3] and in assay [4] was “inactive” in each case.
For `COc1ccc(N2CCN(C(=O)c3cc4c(s3)-c3ccccc3S(=O)(=O)C4)CC2)cc1`, the Potency entry in assay [1], in assay [2] and in assay [3] was “inactive” each time.
Take `Cc1[nH]c(/C=C2\C(=O)Nc3ccc(S(=O)(=O)N(C)c4cccc(Cl)c4)cc32)c(C)c1C(=O)N1CCN(C)CC1`: the Potency result in assay [1], in assay [2] and in assay [3] was “inactive” each time.
Consider `CN1CC(O)c2cc(N=NC(N)=O)c(O)cc21` (configuration not stated), for which the Potency entry in assay [1] and in assay [2] was “inactive” throughout.
With `COc1cc2ncnc(Nc3ccc(F)c(Cl)c3)c2cc1O`, the Potency result in assay [1], in assay [2] and in assay [3] was “inactive” each time.
For `COc1cc(CCc2ccc(OCC=C(C)C)cc2)cc(OC)c1OC`, the Potency result in assay [1], in assay [2] and in assay [3] was “inactive” throughout.
As to `O=C1Cc2c([nH]c3ccc(Br)cc23)-c2ncccc2N1`, the Potency result in assay [1], in assay [2] and in assay [3] was “inactive” throughout.
Turning to `CNc1ccc([N+](=O)[O-])c(Nc2ccc3[nH]ncc3c2)n1`, the Potency result in assay [1], in assay [2] and in assay [3] was “inactive” in each case. For the same compound, in assay [4], the Potency is 4740 nM (active).
As to `CCCN(CC)C(CC)C(=O)Nc1c(C)cccc1C` (configuration not stated), the Potency entry in assay [1] and in assay [2] was “inactive” in each case.
Consider `CC[C@@H](C)[C@@H]1OC2(C=C[C@H]1C)C[C@@H]1C[C@H](C/C=C(\C)[C@H](O[C@H]3C[C@H](OC)[C@H](O[C@H]4C[C@H](OC)[C@H](NC(C)=O)[C@H](C)O4)[C@H](C)O3)[C@H](C)/C=C/C=C3\CO[C@H]4[C@H](O)C(C)=C[C@@H](C(=O)O1)[C@@]34O)O2` (some centres not stated), for which the Potency result in assay [1], in assay [2] and in assay [3] was “inactive” in each case.
As for `O=P(O)(O)C(Sc1ccc(Cl)cc1)P(=O)(O)O`, in assay [1], the activity, negative = inhibition is 3.51% [at 0.4 µM]. The outcome in assay [2] is “inactive [at 0.409 µM]”.
For the compound `CC(=O)O[C@@H]1CC2C(C)(C)C(=O)C=C[C@]2(C)C2CC[C@@]3(C)[C@H](c4ccoc4)OC(=O)[C@H]4O[C@]43[C@@]21C` (some centres not stated), the Potency result in assay [1], in assay [2], in assay [3] and in assay [4] was “inactive” each time.

The record behind these values is PubChem BioAssay (NCATS).
